Screening results from PubChem.
Most compounds without a hit are left out; they make up all but 6.2% or so of the library.
AHR activator: AHR activators, primary screen, cell-based, luminescence, luciferase reporter, human; AHR-responsive luciferase reporter cells; activation, % at 5 µM; actives 2.5% (n = 320,000); AID 2796, 2010; in the data active means activation above about 47%;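 further: 0% = vehicle wells and 100% = reference agonist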
Target sequence (P35869 whole entry, looked up): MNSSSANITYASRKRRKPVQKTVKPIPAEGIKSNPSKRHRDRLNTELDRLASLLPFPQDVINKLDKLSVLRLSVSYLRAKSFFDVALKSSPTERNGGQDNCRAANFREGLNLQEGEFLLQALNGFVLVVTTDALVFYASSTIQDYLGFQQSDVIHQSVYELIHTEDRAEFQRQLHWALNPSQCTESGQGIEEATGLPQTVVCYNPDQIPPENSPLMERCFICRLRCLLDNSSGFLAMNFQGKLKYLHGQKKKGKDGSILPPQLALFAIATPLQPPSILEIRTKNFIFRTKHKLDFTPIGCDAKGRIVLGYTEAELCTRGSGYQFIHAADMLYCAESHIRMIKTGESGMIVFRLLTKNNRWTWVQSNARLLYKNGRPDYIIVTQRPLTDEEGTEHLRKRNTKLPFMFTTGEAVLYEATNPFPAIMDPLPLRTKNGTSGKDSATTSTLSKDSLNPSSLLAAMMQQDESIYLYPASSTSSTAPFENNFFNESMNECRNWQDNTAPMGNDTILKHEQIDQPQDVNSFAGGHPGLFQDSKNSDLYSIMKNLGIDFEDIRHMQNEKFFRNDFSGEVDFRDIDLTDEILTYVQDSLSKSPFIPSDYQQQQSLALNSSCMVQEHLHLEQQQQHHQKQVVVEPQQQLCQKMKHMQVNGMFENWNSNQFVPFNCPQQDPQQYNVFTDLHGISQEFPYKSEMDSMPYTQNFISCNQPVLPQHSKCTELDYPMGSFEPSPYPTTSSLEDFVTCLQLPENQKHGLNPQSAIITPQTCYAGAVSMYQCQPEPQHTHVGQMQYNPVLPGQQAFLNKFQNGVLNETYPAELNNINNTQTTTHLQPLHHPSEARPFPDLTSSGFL
NTR1 ag: agonists of human NTR1, primary screen, imaging, U2OS cells, beta-arrestin-GFP, high content. activation, % at 20 µM. actives 0.17% (n = 330,000). Neurotensin receptor type 1 (Homo sapiens), P30989. NTR1-U2OS beta-arrestin-GFP spot imaging, agonist mode. AID 493036, 2011;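 active means activation at or above 40% of the spot to cytoplasm intensity ratio, with at least 20 cells analyzed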;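 further: 0% = DMSO without peptide and 100% = 100 nM NTR1 peptide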
NR3A LBD binder: binders of NR3A ligand-binding domain, primary screen, biophysical, differential scanning fluorimetry, uHTS; Glutamate receptor ionotropic, NMDA 3A (GRIN3A) ligand-binding domain; NR3A LBD differential scanning fluorimetry, Tm shift; 0% = protein alone, 100% = glycine-bound protein; Tm shift relative to glycine control, % at 25 µM; actives 2.5% (n = 340,000); AID 1259313, 2017;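 active means melting temperature shift of at least 10% of the positive control shift, at one fixed dose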
Mot1-301 SUMO: yeast Mot1-301 growth rescue at high temperature, primary screen, SUMOylation pathway inhibitor project, S. cerevisiae, ATP luminescence, 38.5C. S. cerevisiae Mot1-301 growth rescue; percent above DMSO median, 100 means doubled. growth rescue, % at 18.8 µM. actives 1% (n = 320,000);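 active means every valid replicate shows activation above 250% relative to neutral control wells; inactive means the rest, any valid replicate at or below 250%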;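 further: OY570 slx delta 5 strain wells were the positive control but not used for scaling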
AI-2 QS mod: Vibrio harveyi AI-2 quorum sensing modulators, primary screen, JMH597 strain, luminescence/OD600 ratio; Vibrio harveyi JMH597 AI-2 luminescence/OD600 ratio, 9 h; hits give low values; strain lacks LuxN and CqsS sensors; 0 = neutral-control median; activity change, % at 7.5 µM; actives 0.4% (n = 300,000); AID 2094, 2009; in the data active means activity change below about -75%, passing the limit was not always enough;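 further: luminescence divided by OD600 gain over 9 h not by final OD600 alone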
Cardio protect: cardioprotection against H2O2-induced cell death, primary screen, uHTS, H9c2 cells, ATPLite luminescence; H9c2 cardiomyocytes, H2O2 injury protection, 2 h; protection from H2O2 cell death, % at 20 µM; actives 0.63% (n = 360,000); AID 588492, 2011;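 active means compounds giving at least 50% protection of heart cells from peroxide-induced death in the single-dose screen, raw or plate-pattern-corrected value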;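 further: 0% = DMSO wells with peroxide and 100% = DMSO wells without peroxide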
* = called active by the depositor; . = no result shown; ! = a repeat was not active.

SMILES | AHR activator | NTR1 ag | NR3A LBD binder | Mot1-301 SUMO | AI-2 QS mod | Cardio protect
CC1CCN(CCCCOc2ccc(C(C)(C)C)cc2)CC1 | -1 | 1 | -1 | 10 | 6 | -11
CC(C)(C)NC(=S)NC1CC1 | 1 | 0 | -1 | 6 | 21 | -3
CCOC(=O)C1=CCC(c2ccccc2Cl)N(S(=O)(=O)c2ccc(C)cc2)C1 (stereo not drawn) | . | . | . | . | . | -4
CC(=O)c1ccc(N2CCN(C(=O)C3CCN(S(=O)(=O)c4cccs4)CC3)CC2)cc1 | -2 | 1 | 2 | 1 | 8 | 0
CCCCn1c(O)c(N=Nc2ccccn2)c2ccccc21 | 39 | 9 | 3 | 16 | 30 | -2
CCOC(=O)C1CCN(C(=O)c2cc(S(=O)(=O)N3CCOCC3)c(Cl)cc2Cl)CC1 | 0 | -2 | 1 | 285* | 34 | 8
CCCCN(CCCC)CCNC(=O)c1ccc2nc(-c3ccccc3NC(C)=O)c(=O)[nH]c2c1 | 1 | 0 | -1 | 561* | 15 | 4
Cc1cc(C)cc(NC(=O)CCc2nc3sc4c(c3c(=O)[nH]2)CCCC4)c1 | 59* | 8 | 2 | 19 | 9 | 9
CCCC(=O)Nc1ccc(Cl)c(NC(=O)c2ccco2)c1 | 0 | 0 | 2 | 1 | 6 | 2
CCCOc1ccc(C(=O)NNC(=S)NC(=O)c2cc(-c3ccc(Cl)cc3)nc3ccccc23)cc1 | 24 | 0 | 14* | -20 | 39 | -6
O=C(NCC(=O)N(Cc1cccs1)C(C(=O)NC1CCCC1)c1ccco1)c1cccs1 (stereo not drawn) | 3 | 3 | -2 | -10 | 6 | 59*
O=C(Nc1cccc(NC(=O)c2cccnc2)c1)c1ccccc1 | 35 | -2 | -7 | -14 | 5 | 6
CCC(=O)Nc1nc2c(OC)ccc(OC)c2s1 | 68* | -1 | -1 | 163 | 24 | -4
COc1ccc(OC)c(C2=Nn3c(nnc3-c3ccco3)SC2)c1 | 5 | -1 | -2 | 5 | 28 | 17
Cc1nc(N2CCN(C(=O)c3ccco3)CC2)c2oc3ccccc3c2n1 | -2 | 6 | -1 | -12 | 35 | 15
CC1(C(=O)Nc2cccc(OC(F)(F)F)c2)Cc2c(-c3ccc(C(N)=O)cc3)ccnc2O1 (stereo not drawn) | . | . | . | . | . | 56*
COc1cccc(CNC(=O)CCNC(=O)C2CCN(S(=O)(=O)c3ccccc3)CC2)c1 | 0 | 1 | -1 | 10 | 16 | -1
CCC(=O)Nc1nc(C)c(-c2csc(Nc3cccc(C(=O)O)c3)n2)s1 | 21 | 3 | -1 | -3 | 11 | -6
COc1ccc2nc(NC(=O)CSC(C)C(=O)Nc3cc(C)on3)sc2c1 (stereo not drawn) | -8 | 1 | -1 | 103 | 28 | 0
CCN1CCN(Cc2ccc(NC(=O)c3ccc(C)c(NC(=O)C(=O)c4c[nH]c5ccccc45)c3)cc2C(F)(F)F)CC1 | 13 | 41*! | 3 | 187 | 43 | -29
Cc1nc2ccc(S(=O)(=O)Nc3ccc(-c4nc5cccnc5s4)cc3)cc2s1 | 69* | 0 | 0 | 376 | 14 | -5
Cc1cn(CC(=O)NCC(C)c2ccccc2)c(=O)[nH]c1=O (stereo not drawn) | . | . | 0 | . | . | 1
O=C(Nc1ccc([N+](=O)[O-])cc1)Nc1nc(-c2ccc(Cl)s2)cs1 | -1 | . | 416* | -1 | -86* | -20
COc1ccc(S(=O)(=O)N(C)C[C@H]2Oc3ccc(NS(=O)(=O)c4cn(C)cn4)cc3C(=O)N([C@H](C)CO)C[C@@H]2C)cc1 | 1 | 0 | 1 | . | . | 15
COc1ccc(C)cc1-n1nnnc1SCc1nc(N)nc(N(C)C)n1 | . | . | . | . | . | -18
Cc1ccc2nc(SCC(=O)c3ccc4c(c3)OCO4)[nH]c2c1 | 57* | 0 | 1 | 8 | -2 | -7
Cc1nn(-c2ccccc2)c(Cl)c1/C=N/NC(N)=O | 0 | 0 | -2 | 12 | 15 | 3
COC(=O)c1ccc(Cl)c(NC(=O)CN(c2ccc(OC)cc2)S(=O)(=O)c2ccccc2)c1 | 2 | 0 | -2 | -4 | -1 | 2
